Several values for one entry are separate records, joined by “and”; a condition that tells them apart may be missing. Equal values may be shown once. This is part of a sample that, as a whole, favours compounds with a hit. Of some 83,000 tested, about 20% had one in any assay.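 Single-concentration screen, 48 h exposure, 96-well plates. Endpoint: percent growth. Below 10 = active.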 Activity calls are given as the source filed them.

The test system of this experiment is MDA-MB-468 breast. As to the kind of experiment: NCI-60 one-dose screen, 48 h (100 = growth as untreated, 0 = no growth, -100 = all killed). To be noted: 10 µM unless noted.
For the compound `Cn1cc(-c2cc3ncnc(Nc4ccc(CC(=O)Nc5cc(C(C)(C)C)on5)cc4)c3s2)cn1`, the growth is 31.5% (inactive).

As for `CCNC(=O)Nc1ccc(-c2nc3c(c(N4CCOC[C@@H]4C)n2)CCN(C2COC2)C3)cc1`, the growth was 13.5% (inactive) and -25.6% (active).

Take `COc1ccc(Nc2ncnc3ccc(-c4cncc(NS(C)(=O)=O)c4)cc23)cc1Cl`: the growth is -10.1% (active).

As for `Cc1cccc(CN(Nc2ccccc2)c2ccccc2)n1`, the growth was 94.9% (inactive).

`NC1=CSC2=N/C(=C\c3ccc(Cl)cc3)C(=O)N12`: the growth was 64.5% (inactive).

In the case of `COc1cc(C)cc2oc3oc(=O)c(-c4csc(-c5cc6ccccc6oc5=O)n4)cc3c(=O)c12`, the growth was 102% (inactive).

In the case of `COCCc1n(Cc2ccc3ccccc3c2)c2ccccc2[n+]1Cc1ccc2ccccc2c1`, the growth was -23.4% (active).

Turning to `CCc1ccccc1-n1c(N)c(C#N)c(-c2ccc(Cl)cc2)c(C#N)c1=O`, the growth was 98.8% (inactive).

Consider `COc1ccc(C(=O)NC(=O)Nc2ccc3c(c2)NC(=O)/C3=C\c2[nH]c(C)c(C(=O)O)c2C)cc1`, for which the growth is 76.2% (inactive).

For the compound `C=CCc1cc(C)ccc1NC(C(=O)NCC(=O)OC)c1ccccc1` (centres undefined), the growth was 111% (inactive).

`COc1ccc(C/C(C)=C(\c2ccc(Cl)cc2)c2ccc(OCCCN(C)C)cc2)cc1`: the growth was 59.7% (inactive).

For `COc1ccc(/C(=N/O)c2cc(OC)c(OC)c(OC)c2)c(OC)c1N`, the growth is 27.8% (inactive).

As to `O=C(Nc1ccc(F)cc1)c1ccc(C(=O)Nc2ccc(F)cc2)cc1`, the growth was 99.7% (inactive).

Take `Cc1cc(N(CCNc2ccnc3cc(Cl)ccc23)Cc2ccc3c(c2)OCO3)nc(N2CCCC2)n1`: the growth is -39.4% (active).

The values are drawn from PubChem BioAssay (NCI).
